Measured values taken from PubChem BioAssay.
Active and inactive are the calls of the source.

What was measured:
[1] = tested on: Plasmodium falciparum Sir2 (PF13_0152, Sir2A); test: Plasmodium falciparum Sir2A binding compounds – biochemical, small-molecule microarray, 635 nm fluorescence, primary screen (AID 1098); conditions: fluorescence 635 nm, higher = more signal;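 further: score merges spot fluorescence intensity with its signal-to-noise ratio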
[2] = probe aDKK1 binding to arrayed compounds – biochemical, biotinylated probe, 635/667 nm fluorescence, primary screen (AID 1099); conditions: small-molecule microarray, higher = more signal;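 further: score merges 667nm spot fluorescence with signal to noise across triplicate slides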
[3] = probe aCHRDL2 binding to arrayed compounds – biochemical, biotinylated probe, 635/667 nm fluorescence, primary screen (AID 1100); conditions: small-molecule microarray, higher = more signal
[4] = change in splice reporter luminescence, either direction, cell-based, HEK293, spliceosome inhibition project, primary screen (AID 1101); conditions: HEK293 splicing luciferase reporter, 24 h, higher = more signal, called active from +8 up or from −8 down;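 further: HEK293 cells carrying a splicing-competent luciferase reporter gene; test concentration not given here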
[5] = target: Fibroblast growth factor 10 (Homo sapiens) (UniProt O15520); test: compounds binding fibroblast growth factor 10 – biochemical, small-molecule microarray, 635 nm fluorescence, primary screen (AID 1102); conditions: FGF10 binding, fluorescence 635 nm, higher = more signal
Sequence of Fibroblast growth factor 10 (Homo sapiens) (O15520 whole entry, looked up): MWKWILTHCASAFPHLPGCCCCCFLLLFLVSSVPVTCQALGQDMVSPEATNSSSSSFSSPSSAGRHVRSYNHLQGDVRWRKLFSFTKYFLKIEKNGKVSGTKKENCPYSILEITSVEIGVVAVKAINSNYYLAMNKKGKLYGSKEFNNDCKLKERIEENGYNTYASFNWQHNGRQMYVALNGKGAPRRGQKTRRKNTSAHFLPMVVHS

[6] = tested on: glycogen synthase kinase-3 (GSK3A per assay name; protocol says GSK3B); test: compounds binding glycogen synthase kinase-3 – biochemical, small-molecule microarray, 635 nm fluorescence, GSK3A, primary screen (AID 1103); conditions: fluorescence 635 nm, higher = more signal; further: the record names both GSK3A and GSK3B
[7] = target: Epidermal growth factor receptor (Homo sapiens) (UniProt P00533); test: compounds binding epidermal growth factor receptor – biochemical, small-molecule microarray, 635 nm fluorescence, primary screen (AID 1104); conditions: EGFR binding, higher = more signal;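 further: score merges 667 nm emission intensity with spot signal to noise over triplicate slides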
Sequence of Epidermal growth factor receptor (Homo sapiens) (P00533 whole entry, looked up): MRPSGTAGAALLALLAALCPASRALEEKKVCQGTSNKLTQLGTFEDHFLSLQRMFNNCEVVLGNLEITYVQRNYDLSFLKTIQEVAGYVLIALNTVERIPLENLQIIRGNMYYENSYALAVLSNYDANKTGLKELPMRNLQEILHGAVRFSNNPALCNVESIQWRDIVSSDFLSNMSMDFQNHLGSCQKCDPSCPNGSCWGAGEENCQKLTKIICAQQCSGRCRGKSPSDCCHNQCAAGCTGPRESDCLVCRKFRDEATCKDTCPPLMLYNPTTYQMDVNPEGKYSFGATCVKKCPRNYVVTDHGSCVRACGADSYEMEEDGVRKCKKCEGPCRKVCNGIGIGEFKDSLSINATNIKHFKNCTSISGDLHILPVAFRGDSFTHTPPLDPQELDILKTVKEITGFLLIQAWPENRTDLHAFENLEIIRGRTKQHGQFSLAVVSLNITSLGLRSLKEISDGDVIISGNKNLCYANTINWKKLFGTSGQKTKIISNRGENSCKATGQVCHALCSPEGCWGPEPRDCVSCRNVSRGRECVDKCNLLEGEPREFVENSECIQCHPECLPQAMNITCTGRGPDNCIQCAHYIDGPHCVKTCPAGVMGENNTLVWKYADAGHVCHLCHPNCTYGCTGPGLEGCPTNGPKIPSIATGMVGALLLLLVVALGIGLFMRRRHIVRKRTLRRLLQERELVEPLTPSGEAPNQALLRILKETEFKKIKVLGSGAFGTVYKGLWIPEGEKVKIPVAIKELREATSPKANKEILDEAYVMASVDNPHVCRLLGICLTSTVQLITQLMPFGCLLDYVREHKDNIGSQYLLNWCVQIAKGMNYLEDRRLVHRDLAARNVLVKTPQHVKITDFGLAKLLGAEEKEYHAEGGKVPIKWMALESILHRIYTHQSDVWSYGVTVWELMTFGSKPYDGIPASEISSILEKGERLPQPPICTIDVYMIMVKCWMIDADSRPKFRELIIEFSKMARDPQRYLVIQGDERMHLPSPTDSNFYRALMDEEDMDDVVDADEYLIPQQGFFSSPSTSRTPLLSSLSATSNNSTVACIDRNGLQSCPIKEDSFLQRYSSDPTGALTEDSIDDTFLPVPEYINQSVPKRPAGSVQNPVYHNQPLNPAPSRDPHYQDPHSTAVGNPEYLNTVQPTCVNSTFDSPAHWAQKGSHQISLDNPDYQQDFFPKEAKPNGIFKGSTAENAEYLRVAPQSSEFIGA

[8] = target: Follistatin-related protein 3 (Homo sapiens) (UniProt O95633); test: compounds binding follistatin-related protein 3 – biochemical, small-molecule microarray, 635 nm fluorescence, primary screen (AID 1105); conditions: FSTL3 binding, higher = more signal;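 further: score merges emission near 667 nm and signal to noise per printed spot across three slides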
Sequence of Follistatin-related protein 3 (Homo sapiens) (O95633 whole entry, looked up): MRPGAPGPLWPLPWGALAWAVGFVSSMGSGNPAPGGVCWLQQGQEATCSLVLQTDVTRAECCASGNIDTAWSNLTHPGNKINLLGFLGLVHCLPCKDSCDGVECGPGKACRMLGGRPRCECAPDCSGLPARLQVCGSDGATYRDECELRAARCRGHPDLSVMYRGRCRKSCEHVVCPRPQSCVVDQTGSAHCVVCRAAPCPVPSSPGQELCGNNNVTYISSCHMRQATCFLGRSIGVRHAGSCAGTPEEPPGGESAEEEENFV

[9] = target: Dickkopf-related protein 1 (Homo sapiens) (UniProt O94907); test: small molecules binding DKK1 protein – biochemical, small-molecule microarray, 635 nm fluorescence scan, primary screen (AID 1106); conditions: higher = more signal;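 further: score merges emission near 667 nm with signal to noise over three replicate slides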
Sequence of Dickkopf-related protein 1 (Homo sapiens) (O94907 whole entry, looked up): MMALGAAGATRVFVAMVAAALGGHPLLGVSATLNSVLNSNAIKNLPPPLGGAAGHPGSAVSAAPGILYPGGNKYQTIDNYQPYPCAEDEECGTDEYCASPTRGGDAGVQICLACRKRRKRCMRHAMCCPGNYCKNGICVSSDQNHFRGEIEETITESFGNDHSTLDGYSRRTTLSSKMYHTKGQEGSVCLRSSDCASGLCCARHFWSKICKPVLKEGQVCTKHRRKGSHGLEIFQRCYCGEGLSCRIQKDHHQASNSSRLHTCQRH

[10] = tested on: Inhibin beta A chain (activin A); test: small molecules binding activin A – biochemical, small-molecule microarray, 635 nm fluorescence scan, primary screen (AID 1107); conditions: INHBA, higher = more signal;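 further: mouse activin A protein probed at 4.33 µg/mL on printed slides; score merges bound-protein fluorescence near 667 nm with spot signal-to-noise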
[11] = tested on: Human papillomavirus type 1a protein E7 (residues 44-93); test: small molecules binding HPV E7 44-93 – biochemical, small-molecule microarray, residues 44-93, 635 nm fluorescence, primary screen (AID 1108); conditions: fluorescence 635 nm, higher = more signal;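 further: E7 fragment applied at 1 µg/mL in TBST for 1 h at 4 C; score combines spot fluorescence with its signal to noise ratio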
[12] = hepatitis C replication reporter changes, two-sided – Huh7 cells, luciferase reporter, HCV replication inhibitor project, primary screen (AID 1109); conditions: Huh7 HCV replicon luciferase reporter, 48 h; higher = more signal;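 further: huh7 hepatoma cells harbouring a luciferase neomycin HCV replicon reporter; luciferase luminescence as measure of HCV replicon replication; test concentration not given here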
[13] = target: Left-right determination factor 2 (Homo sapiens) (UniProt O00292); test: small molecules binding LEFTY2 protein – biochemical, small-molecule microarray, 635 nm fluorescence scan, primary screen (AID 1110); conditions: higher = more signal
Sequence of Left-right determination factor 2 (Homo sapiens) (O00292 whole entry, looked up): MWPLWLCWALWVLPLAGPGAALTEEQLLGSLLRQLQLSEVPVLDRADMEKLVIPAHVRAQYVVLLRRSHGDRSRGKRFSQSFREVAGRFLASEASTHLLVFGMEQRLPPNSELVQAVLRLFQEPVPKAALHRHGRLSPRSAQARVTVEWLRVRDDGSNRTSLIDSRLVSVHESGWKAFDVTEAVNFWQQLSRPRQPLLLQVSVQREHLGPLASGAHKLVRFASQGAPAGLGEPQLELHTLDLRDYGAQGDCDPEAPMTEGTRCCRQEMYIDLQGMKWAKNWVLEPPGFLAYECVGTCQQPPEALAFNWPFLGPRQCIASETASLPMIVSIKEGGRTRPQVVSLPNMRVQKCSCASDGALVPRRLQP

[14] = target: Calmodulin-1 (Homo sapiens) (UniProt P0DP23); test: small molecules binding calmodulin-1 with EGTA – biochemical, small-molecule microarray, Cy5-labelled CALM1, profiling panel (AID 1111); conditions: Cy5-CALM1 binding fluorescence, higher = more signal;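 further: labelled calmodulin applied in Tris saline Tween buffer holding calcium plus EGTA and DTT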
[15] = target: Calmodulin-1 (Homo sapiens) (UniProt P0DP23); test: small molecules binding Ca-loaded calmodulin-1 – biochemical, small-molecule microarray, Cy5-labelled CALM1, plus calcium, artefact control for SMM control-protein annotation, profiling panel (AID 1112); conditions: Cy5-CALM1 binding fluorescence, higher = more signal;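 further: score merges spot fluorescence with signal to noise from triplicate slides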
[16] = probe aWnt5a binding to arrayed compounds – biochemical, biotinylated probe, 635/667 nm fluorescence, primary screen (AID 1113); conditions: small-molecule microarray, higher = more signal;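 further: score merges 667 nm fluorescence intensity with signal-to-noise per printed feature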
[17] = probe aShh binding to arrayed compounds – biochemical, biotinylated probe, 635/667 nm fluorescence, primary screen (AID 1114); conditions: small-molecule microarray, higher = more signal;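 further: probe is biotin-labelled aShh protein from a stem cell growth factor screen; measures binding of labelled protein to compounds printed on the slide; score merges feature fluorescence at 667 nm with signal-to-noise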
[18] = probe aNog binding to arrayed compounds – biochemical, biotinylated probe, 635/667 nm fluorescence, primary screen (AID 1115); conditions: small-molecule microarray, higher = more signal;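 further: probe is biotinylated aNog protein used at 0.15 µg/mL for 1 h at 4 C; z-score combines 667 nm fluorescence of each spot with its signal to noise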
[19] = target: Torsin-1A-interacting protein 1 (Homo sapiens) (UniProt Q5JTV8); test: compound microarray binding of lysate hLAP1 – cell lysate, small-molecule microarray, COS7 lysate, 635/667 nm fluorescence, primary screen (AID 1116); conditions: 635 nm fluorescence, higher = more signal
Sequence of Torsin-1A-interacting protein 1 (Homo sapiens) (Q5JTV8 whole entry, looked up): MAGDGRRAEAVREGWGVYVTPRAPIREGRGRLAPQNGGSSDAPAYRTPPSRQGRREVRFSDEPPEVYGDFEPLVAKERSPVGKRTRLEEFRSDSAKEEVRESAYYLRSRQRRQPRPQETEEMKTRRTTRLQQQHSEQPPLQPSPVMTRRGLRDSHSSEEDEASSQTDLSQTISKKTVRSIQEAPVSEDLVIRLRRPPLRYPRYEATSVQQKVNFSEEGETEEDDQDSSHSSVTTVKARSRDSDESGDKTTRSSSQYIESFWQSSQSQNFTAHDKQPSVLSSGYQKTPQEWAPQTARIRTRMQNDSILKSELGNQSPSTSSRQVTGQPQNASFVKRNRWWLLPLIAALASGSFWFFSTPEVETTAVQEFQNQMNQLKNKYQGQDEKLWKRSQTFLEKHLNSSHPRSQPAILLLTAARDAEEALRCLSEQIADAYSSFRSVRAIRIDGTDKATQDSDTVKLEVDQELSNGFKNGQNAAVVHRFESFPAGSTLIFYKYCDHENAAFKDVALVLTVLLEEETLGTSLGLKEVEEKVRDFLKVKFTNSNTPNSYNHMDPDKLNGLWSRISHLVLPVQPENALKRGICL

[20] = target: Alpha-bungarotoxin (Bungarus multicinctus) (UniProt P60615); test: compounds binding labelled alpha-BTX control protein – biochemical, small-molecule microarray, Alexa647 label, 635/667 nm fluorescence, artefact control for SMM control protein annotation, profiling panel (AID 1117); conditions: alpha-BTX-A647 binding fluorescence, higher = more signal
Sequence of Alpha-bungarotoxin (Bungarus multicinctus) (P60615 whole entry, looked up): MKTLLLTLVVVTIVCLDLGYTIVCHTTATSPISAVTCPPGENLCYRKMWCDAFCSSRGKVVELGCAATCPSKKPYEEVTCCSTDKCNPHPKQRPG

| SMILES | composite z-score [1] | composite z-score [2] | composite z-score [3] | z-score [4] | composite z-score [5] | composite z-score [6] | composite z-score [7] | composite z-score [8] | composite z-score [9] | composite z-score [10] | composite z-score [11] | z-score [12] | composite z-score [13] | composite z-score [14] | composite z-score [15] | composite z-score [16] | composite z-score [17] | composite z-score [18] | composite z-score [19] | composite z-score [20] |
| --- | --- | --- | --- | --- | --- | --- | --- | --- | --- | --- | --- | --- | --- | --- | --- | --- | --- | --- | --- | --- |
| COC(=O)[C@@]1(Cc2ccc(OC)cc2)[C@H]2c3cc(C(=O)N4CCCC4)n(Cc4ccc(OC)c(OC)c4)c3C[C@H]2CN1C(=O)c1ccccc1 | 1.04 | 1.56 | 0.9 | -1.81 (inactive) | 0.784 | 1.17 | 1.34 | 1.42 | 0.56 | 1.01 | 1.39 | -1.72 | 0.381 | 2.16 | 0.811 | -0.158 | -0.008 | 0.162 | 0.371 | 0.381 |
| COc1ccc([Si](C)(C)[C@H]2[C@H](CCn3cc([C@H](O)c4ccccc4)nn3)O[C@@]3(C(=O)N(Cc4cccc(N5CCOC5=O)c4)c4ccccc43)[C@@H]2C)cc1 | 0.463 | 0.0739 | -0.313 | 0.36 (inactive) | 0.339 | 0.709 | 0.334 | 0.769 | 0.913 | 0.464 | 0.96 | -2.36 | 0.481 | 0.0776 | -0.182 | 0.0094 | -0.349 | -0.0612 | 0.0061 | 0.353 |
| COc1ccc(C(=O)O[C@H]2CC[C@]3(C)C4=C(CCC3C2(C)C)[C@]2(C)CC[C@H]([C@H](C)CCCC(C)C)[C@@]2(C)CC4)cc1 (stereo not given in full) | 0.0931 | -0.287 | -0.384 | -0.968 (inactive) | 0.205 | 0.751 | 0.302 | 0.561 | 0.458 | 0.225 | -0.0389 | 0.606 | 0.567 | -0.459 | -0.83 | -0.0792 | -0.0553 | -0.0242 | 0.0921 | -0.086 |
| O=C(NCC(F)(F)F)[C@@H]1c2ccccc2C(=O)N(C2CCCCC2)[C@H]1c1ccc(CO)cc1 | 1.56 | 0.121 | 0.528 | 0.283 (inactive) | 0.0573 | -0.0294 | -0.759 | 0.177 | -0.783 | -0.0906 | 0.268 | -1.7 | -0.382 | 0.218 | -0.403 | -0.172 | -0.138 | -0.342 | -0.257 | 1.43 |
| C=CCNC(=O)[C@H]1[C@@H]2C(=O)O[C@@H](c3ccccc3)[C@@H](c3ccccc3)N2[C@@H](c2ccccc2OCCO)[C@]12C(=O)Nc1ccc(C#CC3=CCCCC3)cc12 | 1.28 | -0.22 | 0.317 | -2.23 (inactive) | 1.27 | 1.3 | 0.48 | 1.24 | 0.646 | 1.17 | 1.12 | -3.52 | 0.531 | 0.904 | -0.321 | -0.1 | 0.0588 | 0.163 | 0.358 | 0.99 |
| COCCOC(=O)N1C(=O)[C@@]2(c3cc(C#CCCO)ccc31)[C@H](C(=O)N1CCN(c3ncccn3)CC1)[C@H]1C(=O)O[C@H](c3ccccc3)[C@H](c3ccccc3)N1[C@@H]2c1ccccc1OCCO | 0.748 | 0.293 | -0.0474 | -0.32 (inactive) | 0.727 | 1.26 | 0.688 | 0.751 | 0.547 | 0.487 | 1.37 | -1.86 | 0.56 | 1.72 | 0.55 | -0.0614 | -0.214 | 0.207 | 0.249 | 0.64 |
| C=CC[C@@]1(C(N)=O)N=C(c2ccc(OCCCO)cc2)O[C@@H]1c1ccccc1CN=[N+]=[N-] | 1.02 | 0.917 | 1.19 | -1.63 (inactive) | 0.903 | 0.336 | -0.44 | 0.267 | -0.196 | 1.14 | 1.39 | -1.56 | -0.294 | 1.64 | 0.767 | 0.0597 | 0.166 | 0.661 | 1.91 | 0.834 |
